For five molecules, composite z-score and z-score results are on record in PubChem BioAssay.

The structures appear in SMILES notation. Active and inactive are the calls of the source. Unless noted, how the calls were made is not given here.

Experiment [1] is described as follows: compounds binding Alexa647 anti-His antibody – biochemical, small-molecule microarray, 635 nm fluorescence, artefact control for SMM control protein annotation, primary screen (AID 1128).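 Further: score merges feature fluorescence with signal-to-noise for each printed compound spot.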 The following applies: higher = more signal.
Experiment [2] relates to Human papillomavirus type 1a E7 protein (residues 1-88). Description: HPV1a E7 small-molecule binders, primary screen, biochemical, small-molecule microarray, residues 1-88, 635 nm (AID 1129). The following applies: small-molecule microarray binding, fluorescence 635 nm; higher = more signal.
For experiment [3], the target named is Focal adhesion kinase 1 (Homo sapiens) (UniProt Q05397). The experiment can be described thus: PTK2 protein binding on printed compound slides – biochemical, small-molecule microarray, 635/667 nm fluorescence, BSA, DTT, primary screen (AID 1130).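 Further: composite of spot emission at 667 nm and signal to noise over triplicate slides.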 The following applies: 635 nm fluorescence, higher = more signal.
Chain of Focal adhesion kinase 1 (Homo sapiens) (Q05397 whole entry, looked up): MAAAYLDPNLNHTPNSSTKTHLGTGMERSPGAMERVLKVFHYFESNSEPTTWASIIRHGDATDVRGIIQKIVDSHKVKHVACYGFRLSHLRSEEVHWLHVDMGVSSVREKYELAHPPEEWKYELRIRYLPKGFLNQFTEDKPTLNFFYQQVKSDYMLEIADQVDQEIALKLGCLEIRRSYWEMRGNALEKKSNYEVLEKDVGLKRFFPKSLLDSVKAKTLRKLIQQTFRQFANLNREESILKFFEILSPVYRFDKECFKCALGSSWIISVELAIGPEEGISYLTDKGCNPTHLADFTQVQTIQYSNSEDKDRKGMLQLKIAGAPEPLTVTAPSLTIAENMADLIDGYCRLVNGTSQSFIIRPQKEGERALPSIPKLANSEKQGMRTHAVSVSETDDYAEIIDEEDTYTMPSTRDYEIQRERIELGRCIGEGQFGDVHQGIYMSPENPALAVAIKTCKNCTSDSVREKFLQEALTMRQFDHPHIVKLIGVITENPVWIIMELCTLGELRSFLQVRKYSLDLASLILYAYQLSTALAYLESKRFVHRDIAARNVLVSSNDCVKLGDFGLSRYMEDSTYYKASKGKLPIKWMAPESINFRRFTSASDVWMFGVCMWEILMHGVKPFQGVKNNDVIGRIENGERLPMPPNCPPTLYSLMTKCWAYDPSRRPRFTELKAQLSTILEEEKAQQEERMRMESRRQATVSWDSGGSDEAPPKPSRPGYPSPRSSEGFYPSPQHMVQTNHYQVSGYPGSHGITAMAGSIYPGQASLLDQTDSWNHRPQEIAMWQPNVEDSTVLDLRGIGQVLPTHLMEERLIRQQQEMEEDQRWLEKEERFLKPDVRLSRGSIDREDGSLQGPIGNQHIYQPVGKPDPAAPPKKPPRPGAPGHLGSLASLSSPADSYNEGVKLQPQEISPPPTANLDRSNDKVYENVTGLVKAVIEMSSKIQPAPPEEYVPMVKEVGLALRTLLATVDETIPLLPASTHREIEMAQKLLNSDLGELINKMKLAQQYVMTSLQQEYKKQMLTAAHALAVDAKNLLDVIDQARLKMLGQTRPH
The test system of experiment [4] is Fibrinogen (Alexa647-labelled). Description: Alexa647-fibrinogen binding to printed small molecules – biochemical, small-molecule microarray, 635/667 nm fluorescence, artefact control for SMM control-protein annotation, profiling panel (AID 1131).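 Further: z-score merges 667 nm fluorescence with per-spot signal-to-noise over triplicate slides.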 The following applies: fibrinogen-A647 binding fluorescence, higher = more signal.
For experiment [5], the target named is Follistatin (Homo sapiens) (UniProt P19883). The experiment can be described thus: FST protein binding to printed compounds – biochemical, small-molecule microarray, 635/667 nm fluorescence, primary screen (AID 1132). As to conditions: 635 nm fluorescence, higher = more signal.
Chain of Follistatin (Homo sapiens) (P19883 whole entry, looked up): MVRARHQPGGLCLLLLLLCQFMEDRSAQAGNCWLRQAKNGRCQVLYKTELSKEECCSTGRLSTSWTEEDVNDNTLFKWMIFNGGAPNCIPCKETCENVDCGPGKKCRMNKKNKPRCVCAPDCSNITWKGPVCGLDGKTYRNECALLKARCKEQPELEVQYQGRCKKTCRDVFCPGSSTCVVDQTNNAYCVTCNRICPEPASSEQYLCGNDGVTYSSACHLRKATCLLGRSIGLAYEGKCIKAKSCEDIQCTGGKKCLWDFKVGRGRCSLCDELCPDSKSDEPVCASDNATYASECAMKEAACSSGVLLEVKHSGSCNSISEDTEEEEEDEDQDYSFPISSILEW
For experiment [6], the target named is Fibroblast growth factor 2 (Homo sapiens) (UniProt P09038). Description: basic fibroblast growth factor binding to printed compounds – biochemical, small-molecule microarray, 635/667 nm fluorescence, primary screen (AID 1133). As to conditions: FGF2, fluorescence 635/667, higher = more signal.
Chain of Fibroblast growth factor 2 (Homo sapiens) (P09038 whole entry, looked up): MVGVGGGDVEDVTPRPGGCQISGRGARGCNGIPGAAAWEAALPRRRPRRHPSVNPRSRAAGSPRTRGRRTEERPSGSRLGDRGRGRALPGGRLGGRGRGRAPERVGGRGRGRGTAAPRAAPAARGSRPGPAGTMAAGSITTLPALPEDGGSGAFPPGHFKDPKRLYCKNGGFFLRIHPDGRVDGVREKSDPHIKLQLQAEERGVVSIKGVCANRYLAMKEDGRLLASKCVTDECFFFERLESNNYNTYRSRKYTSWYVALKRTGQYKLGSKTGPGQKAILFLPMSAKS
A short description of experiment [7]: JC-1 mitochondrial potential readout, lung cancer cells – cell-based, A549, JC-1 fluorescence, basal, 24 h, 100 nL, profiling panel (AID 1138).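 Further: A549 lung adenocarcinoma cells under basal conditions with no added stimulus; test concentration not given here.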 As to conditions: higher = more signal.
In a further experiment the test system is Lefty1. The experiment can be described thus: Lefty1 protein binding to printed compounds – biochemical, small-molecule microarray, 635/667 nm fluorescence, primary screen (AID 1139). As to conditions: fluorescence 635/667, higher = more signal.
The test system of experiment [8] is wheat germ agglutinin (Triticum aestivum), Alexa647-labelled. Description: Alexa647-WGA lectin binding to printed small molecules – biochemical, small-molecule microarray, 635/667 nm fluorescence, artefact control for SMM control-protein annotation, profiling panel (AID 1140).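 Further: score merges 667 nm feature emission with signal to noise over triplicate slides.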 As to conditions: WGA-A647 binding, 635 nm fluorescence, higher = more signal.
The target in experiment [9] is Luciferin 4-monooxygenase (Photinus pyralis) (UniProt P08659). Description: inhibition of purified Photinus pyralis luciferase – biochemical, luminescence, purified enzyme, 2006 set, primary screen (AID 1141).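 Further: cell-free assay with purified firefly luciferase at 100 ng per well in PBS; test concentration not given here.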 As to conditions: purified firefly luciferase, SteadyGlo luminescence, 30 min; higher = more signal, called active from +8 up or from −8 down.
Chain of Luciferin 4-monooxygenase (Photinus pyralis) (P08659 whole entry, looked up): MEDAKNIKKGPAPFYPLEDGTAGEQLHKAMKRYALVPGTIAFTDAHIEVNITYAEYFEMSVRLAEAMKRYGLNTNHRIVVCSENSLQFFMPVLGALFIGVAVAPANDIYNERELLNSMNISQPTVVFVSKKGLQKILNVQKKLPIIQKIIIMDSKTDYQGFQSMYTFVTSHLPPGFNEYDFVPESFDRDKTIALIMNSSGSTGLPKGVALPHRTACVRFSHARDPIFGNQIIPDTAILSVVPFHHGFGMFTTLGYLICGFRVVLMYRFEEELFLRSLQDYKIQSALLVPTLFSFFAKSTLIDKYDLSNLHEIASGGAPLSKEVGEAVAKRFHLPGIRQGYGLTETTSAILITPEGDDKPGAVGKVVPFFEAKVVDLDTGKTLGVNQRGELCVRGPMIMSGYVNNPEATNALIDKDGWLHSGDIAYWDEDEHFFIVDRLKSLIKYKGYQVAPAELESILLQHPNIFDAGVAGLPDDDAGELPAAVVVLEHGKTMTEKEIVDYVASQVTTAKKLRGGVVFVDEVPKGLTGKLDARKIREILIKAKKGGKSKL
The subject of experiment [10] is Wnt5a (protein binding on small-molecule microarray). The experiment can be described thus: small molecules binding Wnt5a protein – biophysical, small-molecule microarray, 635/667 nm fluorescence, primary screen (AID 1142).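 Further: fluorescence read at 667 nm with signal to noise per printed feature.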 The following applies: 635 nm fluorescence, higher = more signal.
Experiment [11] is described as follows: ATP-based viability of Huh7 replicon cells – cell-based, CellTiter-Glo luminescence, basal, 48 h, cytotoxicity control for HCV replication inhibitor project, primary screen (AID 1143).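 Further: Huh7 hepatoma cells carrying a hepatitis C replication reporter with no stimulus; test concentration not given here.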 As to conditions: higher = more signal, called active from +8 up or from −8 down.
Experiment [12] in a line: Pseudomonas biofilm growth suppression – PAO1 strain, BacTiter-Glo luminescence, LB-PBS, primary screen (AID 1144). As to conditions: P. aeruginosa PAO1 biofilm, 12 h, higher = more signal.
Experiment [13] can be described thus: basal CRE-LacZ reporter activity in PC12 – cell-based, unstimulated, primary screen (AID 1145). As to conditions: no forskolin, luminescence, 4.5 h, higher = more signal, called active from +8 up or from −8 down.
Experiment [14] can be described thus: forskolin-driven CRE-LacZ activity in PC12 – cell-based, CRE-LacZ reporter, forskolin-stimulated, primary screen (AID 1146).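 Further: PC12 cells with 6xCRE LacZ reporter stimulated by forskolin 10 µM; beta-galactosidase reporter signal reflecting CREB driven transcription.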 As to conditions: luminescence, 4.5 h, higher = more signal, called active from +8 up or from −8 down.
In experiment [15] the target is Streptavidin (Streptomyces avidinii) (UniProt P22629). Description: compounds binding control protein streptavidin – biophysical, small-molecule microarray, 635/667 nm fluorescence, artefact control for SMM compound annotation, primary screen (AID 1147).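 Further: signal reflects streptavidin binding to arrayed compounds as a control protein.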 The following applies: higher = more signal.
Chain of Streptavidin (Streptomyces avidinii) (P22629 whole entry, looked up): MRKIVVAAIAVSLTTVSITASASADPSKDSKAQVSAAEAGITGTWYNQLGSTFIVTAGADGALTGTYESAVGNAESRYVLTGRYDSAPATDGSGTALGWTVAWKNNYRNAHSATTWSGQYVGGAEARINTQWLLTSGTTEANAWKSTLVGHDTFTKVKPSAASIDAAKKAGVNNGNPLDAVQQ
A short description of experiment [16]: probe aInhba binding on compound microarray – biochemical, small-molecule microarray, 635/667 nm fluorescence, primary screen (AID 1148).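 Further: score merges 667nm spot fluorescence with signal-to-noise for antibody binding to printed compounds.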 The following applies: higher = more signal.
The target in experiment [17] is Torsin-1A (Homo sapiens) (UniProt O14656). Description: TOR1A wild-type binding on microarray – cell lysate, small-molecule microarray, lysate, 635/667 nm, primary screen (AID 1149). The following applies: COS7 hTOR1A-WT lysate, 635 nm fluorescence, higher = more signal.
Chain of Torsin-1A (Homo sapiens) (O14656 whole entry, looked up): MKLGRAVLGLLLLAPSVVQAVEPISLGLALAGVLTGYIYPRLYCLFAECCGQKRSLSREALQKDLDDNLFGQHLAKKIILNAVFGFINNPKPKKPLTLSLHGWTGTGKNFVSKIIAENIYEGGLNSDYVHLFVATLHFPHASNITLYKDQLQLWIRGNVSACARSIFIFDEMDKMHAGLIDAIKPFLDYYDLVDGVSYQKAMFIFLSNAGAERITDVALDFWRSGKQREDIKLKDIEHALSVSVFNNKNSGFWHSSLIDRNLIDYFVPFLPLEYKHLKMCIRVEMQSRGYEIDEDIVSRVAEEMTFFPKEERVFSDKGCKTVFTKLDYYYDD
Experiment [18] has the same target. The experiment can be described thus: torsin A mutant lysate binding on microarrays – cell lysate, small-molecule microarray, COS7 lysate, 635/667 nm fluorescence, primary screen (AID 1150).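 Further: score pools 667 nm emission and signal to noise measuring lysate protein binding.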 The following applies: COS7 hTOR1A mutant lysate, 635 nm fluorescence, higher = more signal.
Experiment [19] deals with Sonic hedgehog protein (Shh). The experiment can be described thus: Sonic hedgehog microarray binding compounds – biochemical, small-molecule microarray, 635/667 nm fluorescence, primary screen (AID 1151).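 Further: Shh protein binding to compounds spotted on small-molecule microarray slides; score combines spot fluorescence intensity with signal-to-noise across triplicate slides.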 The following applies: 635 nm fluorescence, higher = more signal.

For the molecule `C=CC[C@@H](OC(=O)Nc1ccc(OC)cc1)c1ccc(OCCO)cc1`, the composite z-score is -0.662 in experiment [1]; -0.646 in experiment [2]; -0.676 in [3]; -3 in [4]; -0.787 in [5]; -1.6 in experiment [6]. The composite z-score in the experiment with Lefty1 was -0.999; in experiment [8] it was -0.262; in experiment [10], -1.2; in experiment [15], -1.21; in experiment [16], -0.237; with Torsin-1A (Homo sapiens) [17] it was -3.71. The composite z-score with Torsin-1A (Homo sapiens) [18] is -3; in [19] it was -0.49. In addition, the z-score in experiment [7] is -0.371; in experiment [9], -5.18 (inactive); in experiment [11] it was -2.05 (inactive); in [12], -0.542 (inactive); in experiment [13], 1.29 (inactive); in experiment [14], 0.0646 (inactive).
With `C=C[C@@H](COC(C)=O)NS(=O)(=O)c1ccc(Br)cc1`, the composite z-score came to 0.188 in [1]; 0.374 in experiment [2]; 0.0776 in [3]; 0.156 in experiment [4]; 0.635 in experiment [5]; 0.617 in experiment [6]. Moreover, the composite z-score was 0.283 in the experiment on Lefty1; 0.428 in experiment [8]; -0.0143 in experiment [10]; 0.0981 in [15]; -0.0589 in [16]; 0.825 in the experiment with Torsin-1A (Homo sapiens) [17]. For the same molecule, the composite z-score with Torsin-1A (Homo sapiens) [18] is 0.357; in experiment [19], -0.0658. The z-score in [7] was -0.367; in experiment [9] it was -0.823 (inactive); in [11], -2.37 (inactive); in experiment [12] it was -0.446 (inactive); in experiment [13], 0.904 (inactive); in [14], 0.344 (inactive).
For the molecule `CC(=O)n1cc(C(O)C2C=CC3C(=O)N(c4ccccc4)C(=O)C3N2Nc2ccccc2)c2ccccc21` (stereo not given), the composite z-score in experiment [1] was 0.917; in experiment [2], 0.663; in experiment [3], 0.0901; in experiment [4], 0.735; in [5] it was 1.36; in experiment [6], -0.379. Moreover, the composite z-score with Lefty1 was -0.137; in experiment [8], 1.27; in experiment [10] it was 0.689; in experiment [15] it was 0.862; in [16], 0.426; in the experiment with Torsin-1A (Homo sapiens) [17] it was 0.14. The composite z-score with Torsin-1A (Homo sapiens) [18] came to 1.08; in experiment [19], 0.497. Besides, the z-score in experiment [7] is -0.282; in [9], 0.252 (inactive); in experiment [11] it was -3.34 (inactive); in experiment [12] it was -0.504 (inactive); in [13] it was 0.436 (inactive); in experiment [14], -0.507 (inactive).
For `CC(C)CNC(=O)[C@@H]1c2ccccc2C(=O)N(Cc2cc(F)cc(C(F)(F)F)c2)[C@H]1c1ccc(CO)cc1`, the composite z-score in [1] was determined as 0.437; in [2] it was 0.538; in experiment [3] it was 0.0403; in experiment [4], 0.626; in experiment [5], 1.02; in experiment [6], 0.721. Further, the composite z-score in the experiment with Lefty1 was -0.0543; in experiment [8] it was 0.042; in experiment [10], 0.342; in experiment [15] it was 0.111; in experiment [16] it was 0.117; in the experiment with Torsin-1A (Homo sapiens) [17], 0.71. Besides, the figures for the composite z-score (with Torsin-1A (Homo sapiens) [18]; in experiment [19]) were 0.192 and 0.465, respectively. For the same molecule, the z-score in [7] is 2.47; in [9], -1.38 (inactive); in [11], -0.959 (inactive); in [12], 0.96 (inactive); in experiment [13] it was 0.001 (inactive); in experiment [14], -0.372 (inactive).
`COC(=O)[C@@]1(Cc2ccc(F)cc2)[C@H]2c3cc(C(=O)N4CCCC4)n(CCF)c3C[C@H]2CN1C(=O)c1ccccc1`: the composite z-score in [1] was 2.82; in experiment [2], 1.2; in experiment [3] it was 1.67; in experiment [4], 0.642; in experiment [5], 0.088; in [6] it was -0.299. Further, the composite z-score was -0.427 in the experiment on Lefty1; 1.4 in experiment [8]; 1.5 in experiment [10]; 1.99 in [15]; 1.66 in experiment [16]; 0.103 in the experiment with Torsin-1A (Homo sapiens) [17]. Besides, the composite z-score with Torsin-1A (Homo sapiens) [18] is 1.07; in experiment [19], -0.462. In addition, the z-score in experiment [7] was 0.0101; in experiment [9] it was 0.125 (inactive); in experiment [11], -2.28 (inactive); in experiment [12], -0.603 (inactive); in experiment [13], 0.952 (inactive); in experiment [14], 1.33 (inactive).
